According to the supplement of paper PMC10646978:
± gives the standard deviation.

Columns and labels:
Conditions in all cases: modulator concentration 10 µM
[1] = test system: RAW-Dual (murine macrophage reporter line); assay: NF-kB reporter (SEAP) activity fold change vs agonist alone; higher = enhanced NF-kB activity
Summary of the method: (§1)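 In 384-well plates holding 50 000 RAW-Dual murine macrophage reporter cells per well, compound at 10 μM final was pre-incubated for 1 hour at 37 °C, after which a PRR agonist was added overnight. Supernatant SEAP read with QUANTI-Blue at 620 nm absorbance reported NF-κB, and Lucia luciferase read with QUANTI-Luc luminescence reported IRF. Fold change values come from dividing each reporter signal by the mean of agonist-only control wells on the same plate, averaged over replicate plates with propagated errors.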

[2] = test system: RAW-Dual (murine macrophage reporter line); assay: IRF reporter (Lucia luciferase) activity fold change vs agonist alone; higher = enhanced IRF activity
Summary of the method: as §1

[3] = test system: RAW-Dual (murine macrophage reporter line); assay: viability score (confluency relative to resting cells, overnight) (fraction); higher = more viable, active = viable (0.7 or more)
Summary of the method: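 Two confluency masks, generated with IncuCyte software over all imaged wells, were applied to IncuCyte images of RAW-Dual macrophages. The cells, in 384-well plates, had been exposed overnight to 10 μM final compound. The viability score is confluency as a fraction of resting cells, and a compound met the cutoff only with both masks above 70% of resting cells.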

[4] = agonist: CpG ODN 1826 0.5 ug/mL

Structure (SMILES): CNc1ncnc2c1ncn2[C@@H]1O[C@H](CO)[C@@H](O)[C@H]1O [Prestw-338]
- NF-kB reporter [1, 4]: 0.931 ± 0.073
- NF-kB reporter ([1]; agonist: LPS 0.1 ug/mL): 0.929 ± 0.09
- NF-kB reporter ([1]; agonist: MPLA […]): 1.16 ± 0.15
- IRF reporter ([2]; agonist: 3'3'-cGAMP 10 ug/mL): 1.15 ± 0.043
- IRF reporter ([2]; agonist: LPS 0.1 ug/mL): 1.25 ± 0.17
- IRF reporter ([2]; agonist: MPLA […]): 1.33 ± 0.25
- viability score [3]: 1.05 (active)

Structure (SMILES): COc1ccc2sc(C)[n+](CCCS(=O)(=O)[O-])c2c1
- NF-kB reporter [1, 4]: 0.951 ± 0.088
- NF-kB reporter ([1]; agonist: LPS 0.1 ug/mL): 1.08 ± 0.074
- NF-kB reporter ([1]; agonist: MPLA […]): 0.923 ± 0.064
- IRF reporter ([2]; agonist: 3'3'-cGAMP 10 ug/mL): 0.923 ± 0.086
- IRF reporter ([2]; agonist: LPS 0.1 ug/mL): 1.05 ± 0.12
- IRF reporter ([2]; agonist: MPLA […]): 1.1 ± 0.3
- viability score [3]: 1 (active)

Structure (SMILES): COC(=O)Nc1nc2cc(S(=O)c3ccccc3)ccc2[nH]1 (stereo unspecified) [Prestw-1459]
- NF-kB reporter [1, 4]: 1.03 ± 0.087
- NF-kB reporter ([1]; agonist: LPS 0.1 ug/mL): 0.896 ± 0.079
- NF-kB reporter ([1]; agonist: MPLA […]): 0.932 ± 0.051
- IRF reporter ([2]; agonist: 3'3'-cGAMP 10 ug/mL): 0.896 ± 0.04
- IRF reporter ([2]; agonist: LPS 0.1 ug/mL): 0.825 ± 0.13
- IRF reporter ([2]; agonist: MPLA […]): 0.884 ± 0.23
- viability score [3]: 0.999 (active)

Structure (SMILES): COC(c1ccccc1)(c1ccccc1)[C@H](Oc1nc(C)cc(C)n1)C(=O)O
- NF-kB reporter [1, 4]: 1.32 ± 0.18
- NF-kB reporter ([1]; agonist: LPS 0.1 ug/mL): 1.08 ± 0.11
- NF-kB reporter ([1]; agonist: MPLA […]): 0.901 ± 0.055
- IRF reporter ([2]; agonist: 3'3'-cGAMP 10 ug/mL): 1.05 ± 0.043
- IRF reporter ([2]; agonist: LPS 0.1 ug/mL): 1.3 ± 0.14
- IRF reporter ([2]; agonist: MPLA […]): 1.15 ± 0.11
- viability score [3]: 1 (active)

Structure (SMILES): CCOC(=O)C1=C(C)NC(C)=C(C(=O)OC)C1c1cccc([N+](=O)[O-])c1 (stereo unspecified)
- NF-kB reporter [1, 4]: 0.706 ± 0.055
- NF-kB reporter ([1]; agonist: LPS 0.1 ug/mL): 0.763 ± 0.088
- NF-kB reporter ([1]; agonist: MPLA […]): 0.859 ± 0.076
- IRF reporter ([2]; agonist: 3'3'-cGAMP 10 ug/mL): 1.02 ± 0.049
- IRF reporter ([2]; agonist: LPS 0.1 ug/mL): 1.44 ± 0.098
- IRF reporter ([2]; agonist: MPLA […]): 1.37 ± 0.11
- viability score [3]: 0.985 (active)

Structure (SMILES): CC1(C)OC[C@@H](COC(=O)CCc2ccc(OC[C@@H](O)CNCCNC(=O)N3CCOCC3)cc2)O1.Cl
- NF-kB reporter [1, 4]: 1.05 ± 0.079
- NF-kB reporter ([1]; agonist: LPS 0.1 ug/mL): 0.966 ± 0.072
- NF-kB reporter ([1]; agonist: MPLA […]): 0.987 ± 0.023
- IRF reporter ([2]; agonist: 3'3'-cGAMP 10 ug/mL): 0.985 ± 0.098
- IRF reporter ([2]; agonist: LPS 0.1 ug/mL): 0.97 ± 0.11
- IRF reporter ([2]; agonist: MPLA […]): 0.832 ± 0.2
- viability score [3]: 1 (active)

Structure (SMILES): COc1ccc(Oc2coc3cc(OC(=O)c4ccc(Cl)c([N+](=O)[O-])c4)ccc3c2=O)cc1
- NF-kB reporter [1, 4]: 0.82 ± 0.063
- NF-kB reporter ([1]; agonist: LPS 0.1 ug/mL): 0.981 ± 0.052
- NF-kB reporter ([1]; agonist: MPLA […]): 1.08 ± 0.094
- IRF reporter ([2]; agonist: 3'3'-cGAMP 10 ug/mL): 0.892 ± 0.048
- IRF reporter ([2]; agonist: LPS 0.1 ug/mL): 1.29 ± 0.08
- IRF reporter ([2]; agonist: MPLA […]): 1.43 ± 0.14
- viability score [3]: 1.02 (active)

Structure (SMILES): O=C(Nc1cc(C(F)(F)F)cc(C(F)(F)F)c1)c1cc2ccccc2o1
- NF-kB reporter [1, 4]: 0.961 ± 0.082
- NF-kB reporter ([1]; agonist: LPS 0.1 ug/mL): 1.05 ± 0.08
- NF-kB reporter ([1]; agonist: MPLA […]): 0.952 ± 0.12
- IRF reporter ([2]; agonist: 3'3'-cGAMP 10 ug/mL): 0.953 ± 0.042
- IRF reporter ([2]; agonist: LPS 0.1 ug/mL): 1.32 ± 0.25
- IRF reporter ([2]; agonist: MPLA […]): 1.03 ± 0.29
- viability score [3]: 1.01 (active)

Structure (SMILES): Cc1ccc(-n2ncc3c(SCC(=O)NC(C)(C)C)ncnc32)c(C)c1
- NF-kB reporter [1, 4]: 1.01 ± 0.082
- NF-kB reporter ([1]; agonist: LPS 0.1 ug/mL): 1.16 ± 0.1
- NF-kB reporter ([1]; agonist: MPLA […]): 1.05 ± 0.047
- IRF reporter ([2]; agonist: 3'3'-cGAMP 10 ug/mL): 0.644 ± 0.026
- IRF reporter ([2]; agonist: LPS 0.1 ug/mL): 0.95 ± 0.048
- IRF reporter ([2]; agonist: MPLA […]): 1.22 ± 0.18
- viability score [3]: 0.996 (active)

Structure (SMILES): COc1ccc(C(=O)NCCOc2cc(C)cc(C)c2)cc1OC
- NF-kB reporter [1, 4]: 1.48 ± 0.12
- NF-kB reporter ([1]; agonist: LPS 0.1 ug/mL): 1 ± 0.056
- NF-kB reporter ([1]; agonist: MPLA […]): 0.827 ± 0.062
- IRF reporter ([2]; agonist: 3'3'-cGAMP 10 ug/mL): 1.02 ± 0.045
- IRF reporter ([2]; agonist: LPS 0.1 ug/mL): 1.42 ± 0.19
- IRF reporter ([2]; agonist: MPLA […]): 1.03 ± 0.21
- viability score [3]: 1.01 (active)

Structure (SMILES): N#Cc1ccnc(N2C(=O)CC[C@H]2C(=O)N(c2cncc(F)c2)[C@H](C(=O)NC2CC(F)(F)C2)c2ccccc2Cl)c1
- NF-kB reporter [1, 4]: 1.26 ± 0.3
- NF-kB reporter ([1]; agonist: LPS 0.1 ug/mL): 1.04 ± 0.07
- NF-kB reporter ([1]; agonist: MPLA […]): 1.26 ± 0.08
- IRF reporter ([2]; agonist: 3'3'-cGAMP 10 ug/mL): 1.09 ± 0.055
- IRF reporter ([2]; agonist: LPS 0.1 ug/mL): 1.28 ± 0.2
- IRF reporter ([2]; agonist: MPLA […]): 1.17 ± 0.12
- viability score [3]: 1 (active)

Structure (SMILES): CC1=C(C(=O)OC2CCCCC2)C(c2ccc(N(C)C)cc2)C2=C(CC(C)(C)CC2=O)N1 (stereo unspecified)
- NF-kB reporter [1, 4]: 0.767 ± 0.12
- NF-kB reporter ([1]; agonist: LPS 0.1 ug/mL): 0.697 ± 0.08
- NF-kB reporter ([1]; agonist: MPLA […]): 1.16 ± 0.1
- IRF reporter ([2]; agonist: 3'3'-cGAMP 10 ug/mL): 0.843 ± 0.083
- IRF reporter ([2]; agonist: LPS 0.1 ug/mL): 0.943 ± 0.071
- IRF reporter ([2]; agonist: MPLA […]): 1.04 ± 0.22
- viability score [3]: 1 (active)

Structure (SMILES): Brc1ccc2ncnc(NCc3cccnc3)c2c1
- NF-kB reporter [1, 4]: 1.22 ± 0.069
- NF-kB reporter ([1]; agonist: LPS 0.1 ug/mL): 1.31 ± 0.11
- NF-kB reporter ([1]; agonist: MPLA […]): 1.02 ± 0.04
- IRF reporter ([2]; agonist: 3'3'-cGAMP 10 ug/mL): 0.329 ± 0.014
- IRF reporter ([2]; agonist: LPS 0.1 ug/mL): 0.498 ± 0.047
- IRF reporter ([2]; agonist: MPLA […]): 0.641 ± 0.11
- viability score [3]: 1 (active)
